An excerpt weighted towards active compounds, which were near 10% of everything screened.
Sfp inh = Sfp phosphopantetheinyl transferase inhibition | Q9F4F7 | Biochemical Sfp PPTase activity, qHTS | Potency, µM, inactives show largest response in the series, negative = inhibition, usual class: inhibitors | 310,000 tested, 3.5% active | AID 1490;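 further: the enzyme is Sfp with the accession as filed and its product quenches rhodamine fluorescence; potency means the concentration at half of the fitted maximal effect; 0% = enzyme reaction without inhibitor and -100% = no enzyme wells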
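Compounds were incubated with enzyme (final 15 nM) for 15 min at room temperature before substrate addition started the reaction. Fluorescence at 525 nm excitation, 598 nm emission was recorded immediately and after 30 minutes.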
MmCpn inh = inhibitors of Methanococcus maripaludis chaperonin TRiC (MmCpn); purified Mm-Cpn ATPase, ADP Transcreener TR-FRET; Potency, µM (doses to about 76.9 µM), inactives show at the highest dose activity, negative = inhibition, most hits filed as inhibitors; 330,000 tested, 0.031% active; AID 504842; further: potency means the concentration at half of the fitted maximal effect; nearly all actives have a fitted effect of over 80% in size
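ATPase read-out: TR-FRET ADP immunoassay (anti-ADP Eu cryptate vs ADP-d2), ex 320 nm, em 590/665 nm; signal drops as ADP forms. Enzyme 25 nM, ATP 10 uM, 30 min at 37°C after 10 min compound preincubation.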
VDR inhibitor = blocks the human vitamin D receptor | AID 504847 | Potency, µM, inactives show max response, negative = inhibition, most hits filed as inhibitors | VDR-SRC2-3 peptide fluorescence polarization, 2 h | 400,000 tested, 0.93% active | P11473; further: potency means the concentration at half of the fitted maximal effect
Target sequence (P11473 whole entry, looked up): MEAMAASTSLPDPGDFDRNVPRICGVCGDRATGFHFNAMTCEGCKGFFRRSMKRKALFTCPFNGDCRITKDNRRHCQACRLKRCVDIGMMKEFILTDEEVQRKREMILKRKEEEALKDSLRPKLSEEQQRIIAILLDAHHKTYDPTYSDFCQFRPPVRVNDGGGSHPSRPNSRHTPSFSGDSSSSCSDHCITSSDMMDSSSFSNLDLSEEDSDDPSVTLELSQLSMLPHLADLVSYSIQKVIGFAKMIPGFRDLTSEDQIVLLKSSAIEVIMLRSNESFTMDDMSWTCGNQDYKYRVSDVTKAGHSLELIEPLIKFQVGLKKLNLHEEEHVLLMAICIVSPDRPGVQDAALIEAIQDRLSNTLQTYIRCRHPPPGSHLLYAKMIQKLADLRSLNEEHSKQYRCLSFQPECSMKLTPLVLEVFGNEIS
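VDR–SRC2-3 interaction, FP format. Cmpds 23 nl via pintool, brief spin, 2 h ambient incubation.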
G9a inh = G9a (human) methyltransferase inhibition. G9a H3K9 monomethylation, AlphaScreen, 2 h. Potency, µM (series often up to 102 µM), inactives show at the highest dose activity, negative = inhibition, hits mostly inhibitors. 350,000 tested, 8.8% active; further: potency means the concentration at half of the fitted maximal effect; nearly all actives have a fitted effect of over 75% in size
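Signal arises when biotinylated H3K9 peptide, once monomethylated, bridges streptavidin donor and antibody-captured acceptor beads. Enzyme at 20 nM was preincubated 15 min with test compounds; peptide 500 nM and SAM 20 uM then reacted for 2 h.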
CCT chaperon mod = cytosolic chaperonin activity modulation | purified chaperonin ATPase assay, HTRF ADP detection, 30 min | activity change, % (no concentration beside the values), hits read low | 360,000 tested, 0.3% active | AID 651819; in the data active means activity change below about -30%
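First, chaperonin was dispensed at 40 nM or 20 nM final depending on batch activity. Next, compounds were pinned at 76 uM and ATP added at 10 uM. After 30 min at 37 °C, ADP detection reagents ran 30 min at ambient temperature.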
PLK1 PBD inh = inhibitors of human PLK1 polo-box domain binding. P53350. Plk1 PBD binding of FITC phosphopeptide, fluorescence polarization. Potency, µM, for the others: max response, negative = inhibition, actives largely listed as inhibitors. 360,000 tested, 2.8% active. AID 720504; further: potency means the concentration at half of the fitted maximal effect; series mostly up to about 57 µM; nearly all actives have a fitted effect of over 65% in size
* = called active by the depositor; ? = inconclusive; . = not tested or not shown; ! = not active in a repeat; [ ] = another dose, or the depositor's remark. Unless noted, the call rests on the fitted dose curve; in most records, active means well fitted curve in the direction sought with a large enough effect; inconclusive means small, poorly fitted or top-dose-only effect, or another doubt; inactive means no such curve, though single readings can be large; an effect the other way counts as inactive or inconclusive. Unless noted, on the % scale 0 is the no-effect control and ±100 the full control effect.

SMILES	Sfp inh	MmCpn inh	VDR inhibitor	G9a inh	CCT chaperon mod	PLK1 PBD inh
COc1cccc(Cn2c(Cn3c(-c4cnccn4)nc4ccccc43)nc3ccccc32)c1	.	.	.	.	-2	-7%
Cn1c2c(c(=O)n(C)c1=O)C(c1ccccc1C(F)(F)F)CC(=O)N2 (configuration not stated)	.	.	-7%	7%[59 µM]	.	.
COc1ccc(-n2c(=O)c3ccccc3n(CC(=O)Nc3cc(C)on3)c2=O)cc1OC	45µM*	-1%	-21%	-32%[59 µM]	-1	-5%
Cc1noc(/C=C/c2ccco2)c1S(=O)(=O)N1CCC(C(=O)Nc2ccc(F)cc2F)CC1	.	.	4%	-8%[59 µM]	.	.
Cc1nc(N2CCCCC2)c2ccsc2n1	?	-1%	14%	20µM*	2	3%
CCN(CC)c1ccc(NC(=O)CN2CCN(c3ccc(F)cc3)CC2)cc1	12%	1%	-3%	8.9µM*	-3	1%
CCCCC1=CC2=C(c3ccco3)C(=O)C(C)(OC(=O)c3ccc(Cl)nc3)C(=O)C2=CO1 (configuration not stated)	-16%	.	?	.	.	.
COc1ccc(C(C)NC(=O)c2ccccc2)cc1 (configuration not stated)	0%	3%	-14%	16%[59 µM]	-4	-5%
CC(=O)OCCCNc1cc(SCc2ccco2)c2nonc2c1[N+](=O)[O-]	25µM*	-1%	79µM*	?	2	?
Nc1ccc2oc(Cc3ccc(Cl)cc3)nc2c1	.	.	79µM*	13µM*	.	.
COc1cc(NC(=O)N2CCC(CN3CCCC3)CC2)cc(OC)c1OC	.	.	4%	-6%[59 µM]	.	.
COc1cc(OC)c2c(-c3ccccc3)cc(=O)oc2c1C(CCN1CCCCC1)c1ccc2c(c1)OCO2 (configuration not stated)	13µM*!	-1%	5%	1%[12.7 µM]	0	4%
COc1ccc(-n2cc(C(=O)c3ccccc3O)cn2)cc1	-26%	0%	7%	77%	1	-11%
CCOc1ccc(NC(=O)c2ccc(-c3cccc(Cl)c3C)o2)cc1	.	.	-6%	-4%[59 µM]	.	.
O=C(O)c1cccc(Nc2nc3ccccc3nc2NS(=O)(=O)c2cccs2)c1	14%	-2%	-18%	45µM*	1	-22%
CC(C)(C)C1CCC2(CC1)C(C#N)=C(SCC(=O)Nc1ccccc1)NC(=O)C2C#N (configuration not stated)	33%	0%	4%	-44%[0.0925 µM]	-2	-28%
Brc1ccc(NC2=Nc3ccccc3CC2)cc1	6%	1%	?	16%	-2	12µM*
CS(=O)(=O)c1ccc(C(=O)Nc2ccc(N3CCOCC3)cc2)c(Cl)c1	22%	-3%	7%	-7%	0	-8%
NS(=O)(=O)c1ccc(NC(=S)NC2CC2)cc1	10µM*	-1%	-4%	10µM*	0	?
CC(C)(CNC(=O)c1cccc(S(=O)(=O)Nc2ccc(SC(F)F)cc2)c1)N1CCOCC1	.	.	-24%	.	-1	13µM*
Cc1ccc(-n2c(=O)c3cccnc3n2CC(=O)Nc2cccc(C)c2C)cc1	.	.	-2%	?	.	.
COc1ccc(CCNC(=S)Nc2cc(C)cc(C)c2)cc1	4%	-4%	1%	10%[59 µM]	-2	-11%
Cc1cccc(NC(=S)NNC(=O)COc2ccc(Cl)cc2Cl)c1	?	?	-21%	8.9µM*	1	-13%
COc1cc(CNc2ccc(N3CCCC3)cc2)ccc1OCc1ccccc1F	-16%	-12%	79µM*	10µM*	-2	-15%
O=C(O)c1cc(N(Cc2ccccc2O)Cc2cc(O)ccc2O)ccc1O	18µM*	.	50µM*	2.2µM*	.	.
O=C(COc1ccccc1Cl)Nc1cc(-c2ccccc2F)nn1-c1ccccc1	.	.	25%	-3%[59 µM]	.	.
CC(=O)N(c1ccc2oc(=O)sc2c1)S(=O)(=O)c1ccccc1	8.9µM*	-5%	-27%	25µM*	-1	30µM*
COc1cccc(CNCCNC(=O)c2ccco2)c1OC	?	2%	-13%	11µM*	-3	19µM*
Clc1cncc(Cl)c1NNc1c2ccccc2nc2ccccc12	-7%	-1%	-23%	1.3µM*	-2	-6%

Source: PubChem
